Records with an inconclusive call do not appear. The source made the active and inactive calls. Calls come from the whole dose curve; as a rule, active = well fitted cell-killing curve with a large enough effect in the repeat runs; inconclusive = weak or mixed curves, or effect the other way; inactive = flat fitted curve, though single readings scatter.
Experiment: cAMP Responsive Elements (CRE) small molecule antagonists, cell-based qHTS assay: qHTS cell viability counter screen (AID 2060913); note: nearly all actives have a fitted effect of over 40% in size
Details: CRE-bla HEK293T viability, CellTiter-Glo luminescence, 5 h; series mostly up to 92.4 µM; viability change, negative = cytotoxic: at the top concentration
Source text: U.S. Tox21 Program National Center for Advancing Translational Sciences [NCATS] Division of Preclinical Innovation [DPI] U.S. Environmental Protection Agency [EPA] National Institutes of Environmental Health Sciences [NIEHS] National Toxicology Program [NTP] U.S. Food and Drug Administration [FDA] Tox21 Assay Overview: CREB (cyclic-AMP Responsive Element Binding Protein) is a cellular transcription factor. It binds to certain DNA sequences called cAMP Responsive Elements (CRE) and regulates the transcription of the genes. […] This cell line can be used to find agonists/antagonists of the cyclic AMP signaling pathway. The activation of the report gene under culture conditions can be detected by fluorescence intensity. This cell line has been used to screen the Tox21 10K compound library to identify agonists that induce oxidative stress. The cytotoxicity of the Tox21 compound library against the CRE-bla cell line was tested in parallel by measuring the cell viability using CellTiter-Glo assay (Promega, Madison, WI) in the same wells.
Tox21 Assay Protocol Summary: CRE-bla Hek 293T cells were suspended in assay medium (DMEM containing 10% dialyzed FBS, 0.1 mM NEAA, 1 mM sodium pyruvate and 25 mM HEPES) and dispensed at 2,000 cells/4 uL /well into 1536-well black wall/clear bottom plates using a Multidrop Combi (ThermoFisher Scientific, Waltham, MA) dispenser. After the assay plates were incubated at 37 C/5% CO2 for 18 hrs, 23 nL of compounds dissolved in DMSO, positive controls or DMSO only was transferred to the assay plate by a pintool workstation (Kalypsys, San Diego, CA), followed by addition of 1 uL of 1.25uM NKH477 (0.25 uM as final concentration) in assay medium using a Flying Reagent Dispenser (Aurora Discovery, San Diego, CA). The plates were incubated at 37 C and 5% CO2 for 3 hrs. Then 1 uL of LiveBLAzer B/G FRET substrate (Invitrogen, Carlsbad, CA) was added to each well using Bioraptr Flying Reagent Dispenser (FRD, Aurora Discovery, San Diego, CA). The plates were incubated at room temperature for 2 h, then fluorescence intensities were measured using an Envision plate reader (PerkinElmer, Shelton, CT) at Excitation 405nm, Emission 460nm and 530nm. The % activity was determined from the ratio of 460nm/530nm. For cell viability readout that measures cytotoxicity, 4 uL /well of CellTiter-Glo reagent was added into the assay plates using Bioraptr FRD. After 30 min incubation at room temperature, the luminescence intensity in the assay plates was measured using a ViewLux (PerkinElmer, Shelton, CT) plate reader.
% is set by controls: 0 for no effect and ±100 for the full control effect.

Row | Structure (SMILES) | viability change, negative = cytotoxic | Potency
1 | Clc1cccnc1 | 14.6% (inactive) | –
2 | CCCCC/C=C\C=C\C(=O)OCC | 7.12% (inactive) | –
3 | NCCCNCCSP(=O)(O)O | -1.42% [at 8.39 µM] (inactive) | –
4 | CCCCCC(=O)O | – | inactive
5 | COC(=O)Nc1nc2ccc(C(=O)C3CC3)cc2[nH]1 | -2.61% [at 42.5 µM] (inactive) | –
6 | O=c1n(CCCN2CCN(c3cccc(Cl)c3)CC2)nc2ccccn12 | – | inactive
7 | CNC(=S)N(C)C | – | inactive
8 | O=C(CN1CCNCC1)NC1CCCCC1 | -1.01% [at 42.5 µM] (inactive) | –
9 | O=C(O)c1[nH]n(-c2ccc(S(=O)(=O)O)cc2)c(=O)c1N=Nc1ccc(S(=O)(=O)O)cc1 | – | inactive
10 | CN(C)c1ccc(Cc2ccc(N(C)C)cc2)cc1 | – | inactive
11 | CC(C)C[P+](C)(CC(C)C)CC(C)C | -0.45% (inactive) | –
12 | CCCc1cc(=O)[nH]c(=S)[nH]1 | – | inactive
13 | O=[N+]([O-])c1ccccc1C(F)(F)F | – | inactive
14 | CC(C)(C)NCCNC(C)(C)C | 0.34% (inactive) | –
15 | CN1CCN(C(=O)C2CCCCC2)CC1 | 3.42% [at 42.5 µM] (inactive) | –
16 | N#CSCSc1nc2ccccc2s1 | -10.4% (inactive) | –
17 | CCOC(=O)COc1ccc2c(C)c(CCN(CC)CC)c(=O)oc2c1Cl | 3.85% [at 42.5 µM] (inactive) | –
18 | CC(=O)OC1CCC(C(C)(C)C)CC1 (stereo not given) | 6.89% (inactive) | –
19 | CCN1CCN(c2cc3c(cc2F)c(=O)c(C(=O)O)cn3C2CC2)CC1 | 3% [at 42.5 µM] (inactive) | –
20 | CO[C@@]12[C@H](COC(N)=O)C3=C(C(=O)C(C)=C(N)C3=O)N1C[C@@H]1N[C@@H]12 | 0.321% [at 42.5 µM] (inactive) | –

Row | Structure (SMILES) | viability change, negative = cytotoxic | Potency
21 | C[C@@H]1CN(c2c(F)c(F)c3c(=O)c(C(=O)O)cn(C4CC4)c3c2F)C[C@H](C)N1 | -1.63% [at 18.9 µM] (inactive) | –
22 | O=S(=O)(O)c1ccc(O)cc1 | – | inactive
23 | Cc1cccc(Br)c1 | -13.1% (inactive) | –
24 | CC(=O)OCC(C)OC(C)=O (stereo not given) | -5.59% (inactive) | –
25 | CCCCCC(=O)CC | -6.84% (inactive) | –
26 | NC(=O)c1ccccc1C(N)=O | 1.56% (inactive) | –
27 | CC1C(C)(C)C2=C(C(=O)CCC2)C1(C)C (stereo not given) | -0.407% (inactive) | –
28 | CN(C)[C@@H]1C(=O)C(C(N)=O)=C(O)[C@@]2(O)C(=O)C3=C(O)c4c(O)cccc4C[C@H]3C[C@@H]12 | -0.414% [at 42.5 µM] (inactive) | –
29 | Nc1c(Cl)cc(Cl)cc1Cl | 6.84% (inactive) | –
30 | CN(C)Cc1ccccc1 | 9.91% (inactive) | –
31 | Cc1cccc(C)c1OCC(C)N (stereo not given) | -0.173% [at 42.5 µM] (inactive) | –
32 | COc1ccc(OC(F)(F)F)cc1CN[C@H]1CCCN[C@H]1c1ccccc1 | -22.3% (inactive) | –
33 | [Na+] | – | inactive
34 | Clc1ccc(C(Cn2ccnc2)OCc2ccc(Sc3ccccc3)cc2)c(Cl)c1 (stereo not given) | -1.09% [at 42.5 µM] (inactive) | –
35 | CO[Si](CCCCl)(OC)OC | 3.27% (inactive) | –
36 | Cc1cc(N)n(-c2ccccc2)n1 | -0.16% (inactive) | –
37 | CC(=O)N1C[C@H](O)C[C@H]1C(=O)O | 8.16% [at 42.5 µM] (inactive) | –
38 | CCCCCCCCCCCCCCCCCC(=O)OCCCCCCCCCCCCCC(C)C | -17.9% (inactive) | –
39 | COc1ccc(C2C(=O)c3ccccc3C2=O)cc1 | 5.68% [at 42.5 µM] (inactive) | –
40 | CC(C)(CCC(=O)O)C(=O)O | 5.85% (inactive) | –

Reference: PubChem BioAssay (Tox21)
